# Results reported in ChEMBL document CHEMBL1961873, “Compounds: GSK PKIS; Assays: Nanosyn kinase panel” (2012).
# Tests used:
# [1] = target: T1, Serine/threonine-protein kinase Nek9 (Homo sapiens) (UniProt Q8TD19); conditions: at 1 µM;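 further: each value is a mean percent inhibition of NEK9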
# T1 sequence (whole entry): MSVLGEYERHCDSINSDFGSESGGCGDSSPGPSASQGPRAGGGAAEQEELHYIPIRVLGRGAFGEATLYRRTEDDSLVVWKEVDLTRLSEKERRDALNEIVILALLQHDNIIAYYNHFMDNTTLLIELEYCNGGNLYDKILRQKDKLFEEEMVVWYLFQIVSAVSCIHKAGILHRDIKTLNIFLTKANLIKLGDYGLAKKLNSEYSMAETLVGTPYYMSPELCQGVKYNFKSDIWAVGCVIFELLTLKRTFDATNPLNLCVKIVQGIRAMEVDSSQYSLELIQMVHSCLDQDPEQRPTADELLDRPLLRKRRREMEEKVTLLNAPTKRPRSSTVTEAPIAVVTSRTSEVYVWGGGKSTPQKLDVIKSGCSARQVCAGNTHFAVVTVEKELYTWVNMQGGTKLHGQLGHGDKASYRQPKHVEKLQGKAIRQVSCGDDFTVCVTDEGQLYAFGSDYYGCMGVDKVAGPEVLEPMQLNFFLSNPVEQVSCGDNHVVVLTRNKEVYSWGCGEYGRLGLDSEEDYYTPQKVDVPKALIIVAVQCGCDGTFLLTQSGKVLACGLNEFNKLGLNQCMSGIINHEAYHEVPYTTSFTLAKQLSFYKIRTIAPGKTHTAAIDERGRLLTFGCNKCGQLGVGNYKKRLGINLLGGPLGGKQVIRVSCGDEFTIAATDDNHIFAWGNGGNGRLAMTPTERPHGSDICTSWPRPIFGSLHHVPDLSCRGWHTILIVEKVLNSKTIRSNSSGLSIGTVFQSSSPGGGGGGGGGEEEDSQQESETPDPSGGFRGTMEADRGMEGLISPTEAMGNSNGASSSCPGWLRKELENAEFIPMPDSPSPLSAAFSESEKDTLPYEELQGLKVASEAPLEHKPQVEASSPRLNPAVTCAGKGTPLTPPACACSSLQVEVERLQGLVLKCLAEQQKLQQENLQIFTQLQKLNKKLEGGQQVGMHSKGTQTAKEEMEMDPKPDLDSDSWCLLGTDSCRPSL
# [2] = target: Serine/threonine-protein kinase PLK1 (Homo sapiens) (UniProt P53350); conditions: at 0.1 µM
# Serine/threonine-protein kinase PLK1 (Homo sapiens), sequence (P53350 whole entry): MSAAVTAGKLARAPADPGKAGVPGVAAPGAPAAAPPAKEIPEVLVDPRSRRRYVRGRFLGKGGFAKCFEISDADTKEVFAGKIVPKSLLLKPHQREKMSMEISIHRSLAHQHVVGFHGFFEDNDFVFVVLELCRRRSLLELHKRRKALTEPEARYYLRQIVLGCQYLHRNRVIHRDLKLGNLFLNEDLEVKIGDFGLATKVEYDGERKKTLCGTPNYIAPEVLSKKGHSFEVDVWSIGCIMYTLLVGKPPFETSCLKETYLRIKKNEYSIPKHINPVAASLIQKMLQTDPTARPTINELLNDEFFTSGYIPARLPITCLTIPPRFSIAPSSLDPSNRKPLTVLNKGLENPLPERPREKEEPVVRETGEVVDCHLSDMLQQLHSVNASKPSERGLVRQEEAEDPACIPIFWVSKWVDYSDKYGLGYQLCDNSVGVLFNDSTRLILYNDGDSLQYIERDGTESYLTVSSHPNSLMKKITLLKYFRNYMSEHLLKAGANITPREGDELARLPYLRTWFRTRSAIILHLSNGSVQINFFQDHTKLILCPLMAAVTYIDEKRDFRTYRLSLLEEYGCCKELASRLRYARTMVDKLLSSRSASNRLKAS
# [3] = target: Serine/threonine-protein kinase PLK1 (Homo sapiens) (UniProt P53350); conditions: at 1 µM
# [4] = target: T2, Dual specificity protein kinase TTK (Homo sapiens) (UniProt P33981); conditions: at 0.1 µM
# T2 sequence (whole entry): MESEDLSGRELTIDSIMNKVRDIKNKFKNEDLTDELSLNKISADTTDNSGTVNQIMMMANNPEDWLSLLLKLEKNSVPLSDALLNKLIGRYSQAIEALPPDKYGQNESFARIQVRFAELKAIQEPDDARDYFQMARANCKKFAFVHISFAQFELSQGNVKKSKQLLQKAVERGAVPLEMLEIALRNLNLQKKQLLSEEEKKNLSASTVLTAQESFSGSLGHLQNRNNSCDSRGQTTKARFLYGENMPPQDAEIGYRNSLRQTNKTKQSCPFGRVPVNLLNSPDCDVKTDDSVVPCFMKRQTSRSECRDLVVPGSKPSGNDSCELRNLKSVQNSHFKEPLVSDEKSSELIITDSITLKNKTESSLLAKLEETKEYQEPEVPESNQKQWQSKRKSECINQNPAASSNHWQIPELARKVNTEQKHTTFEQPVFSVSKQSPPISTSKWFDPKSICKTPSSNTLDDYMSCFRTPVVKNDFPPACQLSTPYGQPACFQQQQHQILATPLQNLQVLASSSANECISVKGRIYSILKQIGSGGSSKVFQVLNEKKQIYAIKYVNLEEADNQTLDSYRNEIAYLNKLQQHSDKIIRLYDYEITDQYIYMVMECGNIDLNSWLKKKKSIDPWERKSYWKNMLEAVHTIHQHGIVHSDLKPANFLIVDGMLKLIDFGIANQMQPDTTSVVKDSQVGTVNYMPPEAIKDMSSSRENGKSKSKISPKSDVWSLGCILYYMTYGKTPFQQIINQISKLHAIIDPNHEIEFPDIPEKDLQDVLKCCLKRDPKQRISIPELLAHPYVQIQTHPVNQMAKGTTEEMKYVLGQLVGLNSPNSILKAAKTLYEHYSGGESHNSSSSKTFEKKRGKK
# [5] = test system: T3, Receptor-type tyrosine-protein kinase FLT3 (Homo sapiens), P36888 [D835Y]; conditions: at 1 µM
# T3 sequence (whole entry): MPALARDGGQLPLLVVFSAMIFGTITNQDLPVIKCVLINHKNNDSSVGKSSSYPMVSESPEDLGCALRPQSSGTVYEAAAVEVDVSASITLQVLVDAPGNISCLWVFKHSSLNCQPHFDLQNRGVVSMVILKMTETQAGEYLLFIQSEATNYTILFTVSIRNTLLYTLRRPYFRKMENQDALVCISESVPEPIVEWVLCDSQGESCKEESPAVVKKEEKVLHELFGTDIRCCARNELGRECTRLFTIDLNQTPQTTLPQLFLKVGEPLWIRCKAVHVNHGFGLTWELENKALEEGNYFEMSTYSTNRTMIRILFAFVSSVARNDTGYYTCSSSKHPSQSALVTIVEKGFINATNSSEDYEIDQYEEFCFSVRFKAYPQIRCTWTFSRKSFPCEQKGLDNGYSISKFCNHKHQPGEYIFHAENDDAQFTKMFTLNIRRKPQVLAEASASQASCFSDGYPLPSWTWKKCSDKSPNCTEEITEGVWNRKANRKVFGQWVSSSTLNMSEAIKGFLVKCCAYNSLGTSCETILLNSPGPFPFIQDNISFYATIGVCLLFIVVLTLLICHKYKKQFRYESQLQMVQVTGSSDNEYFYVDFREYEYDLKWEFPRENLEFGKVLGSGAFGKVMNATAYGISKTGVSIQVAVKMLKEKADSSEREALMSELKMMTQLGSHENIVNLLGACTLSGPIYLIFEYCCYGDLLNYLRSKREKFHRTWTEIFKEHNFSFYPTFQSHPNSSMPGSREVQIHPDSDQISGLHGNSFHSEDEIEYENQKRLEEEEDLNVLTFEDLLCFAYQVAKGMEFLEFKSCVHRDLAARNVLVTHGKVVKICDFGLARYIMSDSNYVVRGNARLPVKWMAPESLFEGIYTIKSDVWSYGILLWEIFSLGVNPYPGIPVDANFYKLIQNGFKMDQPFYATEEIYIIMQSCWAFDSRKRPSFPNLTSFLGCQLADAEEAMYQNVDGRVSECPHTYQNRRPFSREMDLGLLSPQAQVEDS
# [6] = target: Vascular endothelial growth factor receptor 3 (Homo sapiens) (UniProt P35916); conditions: at 0.1 µM
# [7] = target: Vascular endothelial growth factor receptor 3 (Homo sapiens) (UniProt P35916); conditions: at 1 µM
# [8] = target: Macrophage colony-stimulating factor 1 receptor (Homo sapiens) (UniProt P07333); conditions: at 0.1 µM
# [9] = target: Macrophage colony-stimulating factor 1 receptor (Homo sapiens) (UniProt P07333); conditions: at 1 µM
# [10] = target: Tyrosine-protein kinase Fyn (Homo sapiens) (UniProt P06241); conditions: at 0.1 µM
# Tyrosine-protein kinase Fyn (Homo sapiens), sequence (P06241 2-537 limits assumed): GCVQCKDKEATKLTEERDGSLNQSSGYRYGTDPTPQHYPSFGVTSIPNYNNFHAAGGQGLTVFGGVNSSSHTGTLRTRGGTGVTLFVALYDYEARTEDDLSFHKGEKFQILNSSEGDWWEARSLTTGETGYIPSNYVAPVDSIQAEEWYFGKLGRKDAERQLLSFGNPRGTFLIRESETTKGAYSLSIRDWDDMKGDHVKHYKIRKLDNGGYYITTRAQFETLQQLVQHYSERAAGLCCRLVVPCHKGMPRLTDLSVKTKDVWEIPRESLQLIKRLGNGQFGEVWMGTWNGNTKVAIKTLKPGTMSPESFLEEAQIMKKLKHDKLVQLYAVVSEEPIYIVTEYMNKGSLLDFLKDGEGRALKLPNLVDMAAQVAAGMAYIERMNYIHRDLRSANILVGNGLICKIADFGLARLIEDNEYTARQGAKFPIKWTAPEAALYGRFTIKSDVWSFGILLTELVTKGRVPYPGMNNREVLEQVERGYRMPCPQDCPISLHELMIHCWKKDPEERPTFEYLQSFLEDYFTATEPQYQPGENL
# [11] = target: Tyrosine-protein kinase Fyn (Homo sapiens) (UniProt P06241); conditions: at 1 µM
# [12] = target: Tyrosine-protein kinase HCK (Homo sapiens) (UniProt P08631); conditions: at 0.1 µM
# Tyrosine-protein kinase HCK (Homo sapiens), sequence (P08631 2-526 limits assumed): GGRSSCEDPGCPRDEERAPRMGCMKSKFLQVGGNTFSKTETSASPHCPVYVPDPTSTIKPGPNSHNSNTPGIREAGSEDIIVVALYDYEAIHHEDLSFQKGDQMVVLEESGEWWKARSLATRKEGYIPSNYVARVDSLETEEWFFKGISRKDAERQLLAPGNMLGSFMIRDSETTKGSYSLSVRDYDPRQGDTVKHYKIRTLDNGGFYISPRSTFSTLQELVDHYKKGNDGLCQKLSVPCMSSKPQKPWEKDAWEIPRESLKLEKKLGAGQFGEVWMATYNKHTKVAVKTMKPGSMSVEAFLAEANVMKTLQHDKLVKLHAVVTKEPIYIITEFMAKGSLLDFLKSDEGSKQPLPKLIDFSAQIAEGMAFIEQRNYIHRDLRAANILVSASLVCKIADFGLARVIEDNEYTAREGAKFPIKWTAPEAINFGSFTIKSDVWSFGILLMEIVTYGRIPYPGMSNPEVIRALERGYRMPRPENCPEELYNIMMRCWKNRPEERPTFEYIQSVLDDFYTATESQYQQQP
# [13] = target: Tyrosine-protein kinase HCK (Homo sapiens) (UniProt P08631); conditions: at 1 µM
# [14] = target: Insulin-like growth factor 1 receptor (Homo sapiens) (UniProt P08069); conditions: at 0.1 µM
# Insulin-like growth factor 1 receptor (Homo sapiens), sequence (P08069 31-736 limits assumed): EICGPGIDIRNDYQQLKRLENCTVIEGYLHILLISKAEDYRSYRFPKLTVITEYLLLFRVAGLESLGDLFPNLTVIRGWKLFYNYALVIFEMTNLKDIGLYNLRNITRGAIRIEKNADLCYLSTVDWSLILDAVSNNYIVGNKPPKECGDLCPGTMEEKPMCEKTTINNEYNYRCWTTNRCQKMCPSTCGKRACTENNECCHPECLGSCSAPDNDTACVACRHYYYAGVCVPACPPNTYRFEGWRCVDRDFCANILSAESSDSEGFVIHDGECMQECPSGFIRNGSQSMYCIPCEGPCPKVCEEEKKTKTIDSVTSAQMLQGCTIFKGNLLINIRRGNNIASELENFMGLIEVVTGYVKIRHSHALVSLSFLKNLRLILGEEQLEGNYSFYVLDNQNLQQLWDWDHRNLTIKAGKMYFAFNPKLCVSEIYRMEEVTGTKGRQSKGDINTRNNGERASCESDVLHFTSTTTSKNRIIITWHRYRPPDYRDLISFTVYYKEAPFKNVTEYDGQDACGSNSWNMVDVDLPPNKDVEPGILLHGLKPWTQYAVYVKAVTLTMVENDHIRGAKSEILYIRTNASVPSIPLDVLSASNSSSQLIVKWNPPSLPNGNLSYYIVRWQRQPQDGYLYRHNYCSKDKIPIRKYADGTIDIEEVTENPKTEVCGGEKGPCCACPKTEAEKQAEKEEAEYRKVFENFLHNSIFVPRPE
# Insulin-like growth factor 1 receptor (Homo sapiens), sequence (P08069 741-1367 limits assumed): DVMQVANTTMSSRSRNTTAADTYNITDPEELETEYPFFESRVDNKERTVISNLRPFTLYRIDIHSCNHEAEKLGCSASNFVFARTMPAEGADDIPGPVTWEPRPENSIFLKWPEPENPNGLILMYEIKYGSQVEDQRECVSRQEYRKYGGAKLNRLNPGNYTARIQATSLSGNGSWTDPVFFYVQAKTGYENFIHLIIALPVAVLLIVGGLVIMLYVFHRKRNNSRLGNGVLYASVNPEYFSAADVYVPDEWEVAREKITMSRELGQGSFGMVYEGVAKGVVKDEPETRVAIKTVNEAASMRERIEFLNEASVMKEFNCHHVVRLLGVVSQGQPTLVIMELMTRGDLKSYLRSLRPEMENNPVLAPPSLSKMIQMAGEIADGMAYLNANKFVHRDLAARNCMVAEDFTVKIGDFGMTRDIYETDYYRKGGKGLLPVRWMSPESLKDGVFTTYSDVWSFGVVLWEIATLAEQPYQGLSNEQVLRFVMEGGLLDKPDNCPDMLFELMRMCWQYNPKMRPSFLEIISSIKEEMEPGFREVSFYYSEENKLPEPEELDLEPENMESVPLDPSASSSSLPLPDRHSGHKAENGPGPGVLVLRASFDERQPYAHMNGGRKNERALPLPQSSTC
# [15] = target: Insulin-like growth factor 1 receptor (Homo sapiens) (UniProt P08069); conditions: at 1 µM
# [16] = target: Insulin receptor (Homo sapiens) (UniProt P06213); conditions: at 0.1 µM
# [17] = target: Insulin receptor (Homo sapiens) (UniProt P06213); conditions: at 1 µM
# [18] = target: Insulin receptor-related protein (Homo sapiens) (UniProt P14616); conditions: at 0.1 µM
# Insulin receptor-related protein (Homo sapiens), sequence (P14616 27-742 limits assumed): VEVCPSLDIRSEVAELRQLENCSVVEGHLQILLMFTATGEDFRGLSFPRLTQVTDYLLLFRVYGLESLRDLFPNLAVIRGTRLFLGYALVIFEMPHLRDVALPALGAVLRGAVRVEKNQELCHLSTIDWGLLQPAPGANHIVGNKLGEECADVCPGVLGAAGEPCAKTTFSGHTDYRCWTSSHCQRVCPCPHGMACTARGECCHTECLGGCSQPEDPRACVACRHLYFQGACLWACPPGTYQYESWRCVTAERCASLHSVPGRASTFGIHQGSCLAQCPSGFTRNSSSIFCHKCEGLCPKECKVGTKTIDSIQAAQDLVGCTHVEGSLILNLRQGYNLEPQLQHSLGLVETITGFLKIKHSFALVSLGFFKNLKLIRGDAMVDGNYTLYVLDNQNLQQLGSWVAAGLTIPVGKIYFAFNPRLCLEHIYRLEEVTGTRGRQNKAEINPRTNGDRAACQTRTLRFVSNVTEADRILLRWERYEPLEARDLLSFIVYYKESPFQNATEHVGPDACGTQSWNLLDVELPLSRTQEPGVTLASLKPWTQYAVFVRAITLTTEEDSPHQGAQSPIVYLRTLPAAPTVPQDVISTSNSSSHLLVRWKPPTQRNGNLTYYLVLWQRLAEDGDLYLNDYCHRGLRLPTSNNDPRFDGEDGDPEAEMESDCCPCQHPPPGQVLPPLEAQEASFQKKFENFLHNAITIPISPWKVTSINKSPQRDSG
# Insulin receptor-related protein (Homo sapiens), sequence (P14616 747-1297 limits assumed): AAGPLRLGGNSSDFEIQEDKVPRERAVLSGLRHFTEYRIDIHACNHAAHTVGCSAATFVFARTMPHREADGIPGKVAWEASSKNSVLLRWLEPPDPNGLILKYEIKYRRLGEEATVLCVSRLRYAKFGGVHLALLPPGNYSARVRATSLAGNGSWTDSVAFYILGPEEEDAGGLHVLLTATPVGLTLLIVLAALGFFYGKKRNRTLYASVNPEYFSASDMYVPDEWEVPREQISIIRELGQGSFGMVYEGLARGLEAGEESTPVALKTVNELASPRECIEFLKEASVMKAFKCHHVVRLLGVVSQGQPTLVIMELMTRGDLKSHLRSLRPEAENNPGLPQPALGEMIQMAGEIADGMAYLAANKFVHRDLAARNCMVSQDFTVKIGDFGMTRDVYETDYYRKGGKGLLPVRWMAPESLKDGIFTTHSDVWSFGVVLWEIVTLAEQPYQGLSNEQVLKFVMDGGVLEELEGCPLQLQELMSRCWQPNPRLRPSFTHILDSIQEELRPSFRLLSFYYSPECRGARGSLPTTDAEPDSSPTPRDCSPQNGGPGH
# [19] = target: Insulin receptor-related protein (Homo sapiens) (UniProt P14616); conditions: at 1 µM
# [20] = target: T4, Tyrosine-protein kinase ITK/TSK (Homo sapiens) (UniProt Q08881); conditions: at 0.1 µM;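 further: mean percent inhibition of ITK from the GSK PKIS screen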
# T4 sequence (whole entry): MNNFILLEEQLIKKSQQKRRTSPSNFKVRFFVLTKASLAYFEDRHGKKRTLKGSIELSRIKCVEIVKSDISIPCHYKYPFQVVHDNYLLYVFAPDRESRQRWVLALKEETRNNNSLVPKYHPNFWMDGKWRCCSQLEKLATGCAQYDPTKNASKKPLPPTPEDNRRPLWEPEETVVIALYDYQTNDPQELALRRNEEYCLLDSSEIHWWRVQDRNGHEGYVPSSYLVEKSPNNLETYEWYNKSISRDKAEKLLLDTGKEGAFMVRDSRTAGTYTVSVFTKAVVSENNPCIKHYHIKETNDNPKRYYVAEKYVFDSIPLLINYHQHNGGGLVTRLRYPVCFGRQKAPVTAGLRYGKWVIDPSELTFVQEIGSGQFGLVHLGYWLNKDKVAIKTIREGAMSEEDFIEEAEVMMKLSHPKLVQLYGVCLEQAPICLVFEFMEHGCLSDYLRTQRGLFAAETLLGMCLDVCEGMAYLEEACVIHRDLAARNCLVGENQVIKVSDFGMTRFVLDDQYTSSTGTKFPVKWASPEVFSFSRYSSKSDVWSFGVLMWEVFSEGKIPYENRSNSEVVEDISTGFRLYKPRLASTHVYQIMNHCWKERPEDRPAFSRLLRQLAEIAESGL
structure (smiles),measurement,setting,value
CS(=O)(=O)CCNCc1ccc(-c2ccc3ncnc(Nc4ccc(OCc5cccc(C(F)(F)F)c5)cc4)c3c2)o1,inhibition,[1],2.96%
same,inhibition,[2],5.06%
same,inhibition,[3],6.5%
same,inhibition,[4],7.15%
same,inhibition,[5],1.14%
same,inhibition,[6],8.65%
same,inhibition,[7],15.4%
same,inhibition,[8],3.92%
same,inhibition,[9],9.05%
same,inhibition,[10],2.75%
same,inhibition,[11],0.05%
same,inhibition,[12],9.32%
same,inhibition,[13],11.7%
same,inhibition,[14],18.2%
same,inhibition,[15],11.6%
same,inhibition,[16],11.2%
same,inhibition,[17],3.04%
same,inhibition,[18],1.51%
same,inhibition,[19],3.38%
same,inhibition,[20],1.71%
COc1cccc(Nc2nccc(-c3cnn4ncccc34)n2)c1,inhibition,[1],26.1%
same,inhibition,[2],3.48%
same,inhibition,[3],21.3%
same,inhibition,[4],4.85%
same,inhibition,[5],52.3%
same,inhibition,[6],-0.16%
same,inhibition,[7],30.2%
same,inhibition,[8],50.4%
same,inhibition,[9],90.9%
same,inhibition,[10],1.46%
same,inhibition,[11],16.2%
same,inhibition,[12],7.25%
same,inhibition,[13],17.4%
same,inhibition,[14],14.5%
same,inhibition,[15],52.4%
same,inhibition,[16],10.9%
same,inhibition,[17],54.2%
same,inhibition,[18],3.8%
same,inhibition,[19],15.4%
same,inhibition,[20],1.26%
